B1: design_622_fcc41892-afde-4fb9-b6e8-b664fffd6a75_1097_dldesign_0_cycle1_af2pred (protein)
chain: SASEVAIKGGTALVNGAARAGIERIRRAGGGEADVERVKKIAEEAKKKIKAAKADAAKIGAIASEAVEEIRKLTEEVEKKA
B2: design_622_fcc41892-afde-4fb9-b6e8-b664fffd6a75_178_dldesign_0_cycle1_af2pred (protein)
chain: AAAAKAAAAAAAKAQTAEARALVEEAERLAETDPELAIEVARRAIALANRAALAAQRIGDAATAAEAMAVAERAAEVLTRAGRRARA
B3: design_622_fcc41892-afde-4fb9-b6e8-b664fffd6a75_169_dldesign_0_cycle1_af2pred (protein)
chain: AQRETIKNGILAMMRALALALDDPEKREEMIEALAGIAAQLPKEEGVRVIKEAAKEVAAKYPEKAEEILEAGERAVELAKKLS
B4: design_622_fcc41892-afde-4fb9-b6e8-b664fffd6a75_1277_dldesign_0_cycle1_af2pred (protein)
chain: SEEIIKKAEEIKEKAEKLLKEAAKLTPEQQKAAIKEMSKNLGELTELAKTASPEELKVINEAMNAAAKASVALAAKAA
B5: design_622_fcc41892-afde-4fb9-b6e8-b664fffd6a75_876_dldesign_0_cycle1_af2pred (protein)
chain: AEAERLRAGAESVLKMADVAYQAAKASAANPAAVAQAIASMTAAYKNAAELYREAGDEEKAKAALAKGDADVAAAKALAA
B6: design_622_fcc41892-afde-4fb9-b6e8-b664fffd6a75_148_dldesign_0_cycle1_af2pred (protein)
chain: GAAEEAAKVAAKGKALTDQAAAGDLETANALLGEALALLEEVARTGSPEAVAAAQAAVAALSKVVLAKAAA
B7: design_622_fcc41892-afde-4fb9-b6e8-b664fffd6a75_256_dldesign_0_cycle1_af2pred (protein)
chain: SAAAVAAAAAAASARQASAALEEALATGTPEEVLRAAETALKMAEVLAWAGEQSPAAQAALDALRAKAEAARKAVAAA
B8: design_622_fcc41892-afde-4fb9-b6e8-b664fffd6a75_413_dldesign_0_cycle1_af2pred (protein)
chain: SEKEEASKKLKELEEEGNKAYEKGKAAAAAGDTGAAGAELVKIVKMSSEAYKLSKYIPEEGKKVSDELSAKAVELSKLLTA
B9: design_622_fcc41892-afde-4fb9-b6e8-b664fffd6a75_572_dldesign_0_cycle1_af2pred (protein)
chain: EEELKKAVEEAKKEAKKAIETATQAIKLAQNYPALQAMAQAVKDAAKKALEKAEKGDLETAKRELQALKANLQMAQLLLESAQAG
B10: design_621_7e0052dc-ae49-49a0-b99f-9f3ee649cc2f_1640_dldesign_0_cycle1_af2pred (protein)
chain: GKKEEADKLVEEGNKLFEEAEALAKEGKVAEGSSKLIEGIKLYAEAAKLYREVDPAKADELYATAHAKSAKVNKLLLAAAR
B11: design_621_7e0052dc-ae49-49a0-b99f-9f3ee649cc2f_1898_dldesign_0_cycle1_af2pred (protein)
chain: ALAEAQRRAERLEREVEEAERRIEEHADDAERLEELAERLERLAHEALRLAATAPNEVAQRAVEIAERAARAAERARATAERLR
B12: design_621_7e0052dc-ae49-49a0-b99f-9f3ee649cc2f_2068_dldesign_0_cycle1_af2pred (protein)
chain: DETLKKAKEALKKAAKAAKKIGDEEIAKKVEEALKLLTPESAELALAMAEALLASLKTADGKENAAKIATALRSGVANVAAA
B13: design_622_fcc41892-afde-4fb9-b6e8-b664fffd6a75_393_dldesign_0_cycle1_af2pred (protein)
chain: AAAEAAAKAAALKAKADAAAAKGEEYYAKGKEYAAKGDVEKASEYYLEAIKYYSEAAKYYAKVDPALADAAMKKAQEATKQMMALAK
B14: design_621_7e0052dc-ae49-49a0-b99f-9f3ee649cc2f_1562_dldesign_0_cycle1_af2pred (protein)
chain: EEKKEEARERGEELVKEAEELAEKAAATSALAAMEAAEYALEVQQEIVELYSEAGDEEGLEEFSARVNKIVAYLQKAALEAQKAEA
B15: design_621_7e0052dc-ae49-49a0-b99f-9f3ee649cc2f_1809_dldesign_0_cycle1_af2pred (protein)
chain: GAELVRRTIEASARTARRAVEEARERAKTPEEVEAAAESARRILQVAVDIGANYPEVAGEAEELAAEVGEEAERTLEEARKEY
B16: design_622_fcc41892-afde-4fb9-b6e8-b664fffd6a75_877_dldesign_0_cycle1_af2pred (protein)
chain: SEEYRRRAEELERRAREAAEEARRAERAEELRRYAEELRRIANEAMRLAMEAAQAGGDPEVVVRAVEVAVEALRAAGEAYRRAEELE
B17: design_622_fcc41892-afde-4fb9-b6e8-b664fffd6a75_281_dldesign_0_cycle1_af2pred (protein)
chain: MKEKEKKLVEEAEKLLKEAKALPATPEGAQQAVQYGQKAAELGKKIKEAGGTKEAAEKAYQYANEAFKIAAQLGAQAA
B18: design_622_fcc41892-afde-4fb9-b6e8-b664fffd6a75_1477_dldesign_0_cycle1_af2pred (protein)
chain: GEAVQTAVDALKLLSEERRRAAALVAADPENAEARAILERLEESFRAVARAAANPATAQEVGEAGIAEAERARERLAALA
B19: design_622_fcc41892-afde-4fb9-b6e8-b664fffd6a75_788_dldesign_0_cycle1_af2pred (protein)
chain: SAAAEQLTLAAVRALSASAVAAEDPASSEQLFAVARDIADAASPETRARGLAIVDAARARAAARRAARAAAA
B20: design_621_7e0052dc-ae49-49a0-b99f-9f3ee649cc2f_2346_dldesign_0_cycle1_af2pred (protein)
chain: AEVAEIAKKTAEEVKKLIEAGAPAEEAAAVLNAGIAAVIKAAKAAGPASAADLGKAMDIFKETAELIVAYERERAAEAA
B21: design_622_fcc41892-afde-4fb9-b6e8-b664fffd6a75_365_dldesign_0_cycle1_af2pred (protein)
chain: AEAAKKNIEIAAKAGEAAVKNLKTMKPEDAKKLYEVVKDLAEYMKEQGKKAPEQAELAKEKAEKIEEEAKKALKEVEEKGKKA
B22: design_622_fcc41892-afde-4fb9-b6e8-b664fffd6a75_1090_dldesign_0_cycle1_af2pred (protein)
chain: AAALAEATAMQFVRQAKATTDPERKRALARGAALALQSVVSPEEAARKTAEMAEALGAPPEVIAAARALL
B23: design_622_fcc41892-afde-4fb9-b6e8-b664fffd6a75_1399_dldesign_0_cycle1_af2pred (protein)
chain: GAALAAAKGVAEQVKRVAEEAEAADPSLAPIMEEYKRRAEELLKKAQENASDEAKVNEYLAELVELLGEVARLRREALAA
B24: design_621_7e0052dc-ae49-49a0-b99f-9f3ee649cc2f_2349_dldesign_0_cycle1_af2pred (protein)
chain: GEQALQIARAAYVSAKNLLKDAEATENLEDAEKLAELAEAMAKQALEVAKAAAAQSAEAVEYAKKAKEYAEEAKKLVEEKKKA
B25: design_622_fcc41892-afde-4fb9-b6e8-b664fffd6a75_1048_dldesign_0_cycle1_af2pred (protein)
chain: NPAVERARNVAEYAKQLIDFATANPAVPQALVDAAKAVLEAATKAAKEAEEDPSKAPEVLKRADEALAQANAISAQAAKAATAA
B26: design_622_fcc41892-afde-4fb9-b6e8-b664fffd6a75_667_dldesign_0_cycle1_af2pred (protein)
chain: SAEEAVRKGEELTREAIKLAEEAVKGTPEKAKKAVEEIVKKMAEAIKASPAYGLLIANQARAIYLEAGKEDEAKAVKEGYKKALELAA
B27: design_622_fcc41892-afde-4fb9-b6e8-b664fffd6a75_655_dldesign_0_cycle1_af2pred (protein)
chain: SMEAAAREAGKAEAEKVFAEAKAEGLGLGEAAKRIHDIFSKVSKFNPEFGAIARNAALAELQKLALAADA
B28: design_622_fcc41892-afde-4fb9-b6e8-b664fffd6a75_786_dldesign_0_cycle1_af2pred (protein)
chain: DLLAEALRLAERAVEALREDPEEGRRLLEELAELGRRALAEKGDGLAVLLGLAARRALRLLEEDPEEARDFLERAVAFVRAQS
B29: design_622_fcc41892-afde-4fb9-b6e8-b664fffd6a75_254_dldesign_0_cycle1_af2pred (protein)
chain: VDPEAQAKAEAEKMLEETKKAAEESPELAAETLNKGMAEMVKLAQANPEANEIYMKYGIEAAKKASEYIKELQEKRA
B30: design_622_fcc41892-afde-4fb9-b6e8-b664fffd6a75_1089_dldesign_0_cycle1_af2pred (protein)
chain: AATKEEAQKAMVEASEVATELLRKAGEAYKAGDEELAEELRRAANELMRAMVQAAKDPAKGLEAVKKAVERGKELLKRAEEALKKA
B31: design_621_7e0052dc-ae49-49a0-b99f-9f3ee649cc2f_1508_dldesign_0_cycle1_af2pred (protein)
chain: AKEEEEEAKKKAESVKKMVEVAKALAEYAKKSTDPQVAKIAANAAIGLANNAIEVGKKYPEAEPYAKEAEKVKEEAKKVIEEK
B32: design_621_7e0052dc-ae49-49a0-b99f-9f3ee649cc2f_1985_dldesign_0_cycle1_af2pred (protein)
chain: MAEEAEKLKKEAEKEFEKLKAEAKKYAAANGAKGQLAYQAVVGTGRSALDSLEALADDPERAKKTVEQLLAVAKDLVKSAAA
B33: design_622_fcc41892-afde-4fb9-b6e8-b664fffd6a75_1349_dldesign_0_cycle1_af2pred (protein)
chain: AEASQALARRFIDATLAQMLAQIAAASAEEARRIAEAGLKAIEVAAQALPAEERAARVAEARERGAAAIAAKE
B34: design_622_fcc41892-afde-4fb9-b6e8-b664fffd6a75_316_dldesign_0_cycle1_af2pred (protein)
chain: DALKVIEEYTKKALENIEDRELAALYLANMGVKVAQLVGDGSIGALAMKAAAEAYKSSVEEAKKIIKETAEKIKKIVE
B35: design_621_7e0052dc-ae49-49a0-b99f-9f3ee649cc2f_1792_dldesign_0_cycle1_af2pred (protein)
chain: EEAARQALLEAVTKTAIDLIKKADEAAKTDPAQAELYAYQAASLIASVLHQDPEKGKEVLEIAKKSAFGELITKKTEEMLKKIDAA
B36: design_621_7e0052dc-ae49-49a0-b99f-9f3ee649cc2f_2499_dldesign_0_cycle1_af2pred (protein)
chain: AAAQQTFQNFLGYATLAAAYLATVDPAAAEELMALAAKARADPEKAKEYFAKAKELLTKHLDKLAAYSPEAGQAAQNAIDAANTLL
B37: design_622_fcc41892-afde-4fb9-b6e8-b664fffd6a75_7_dldesign_0_cycle1_af2pred (protein)
chain: NEHLKEAAKHLEKAIEADAETALQLAQEALSHLLAALREASPEVRPLVEEAISHVTQALVYLSEGGETVEKGREELKKALEHAEKAAA
B38: design_621_7e0052dc-ae49-49a0-b99f-9f3ee649cc2f_2237_dldesign_0_cycle1_af2pred (protein)
chain: MREEINRRMVELSGRINALFPYAQQDPEVNALLGKALGDLLEAHATPDPEEAAELVERAEEYVEAAEARAAALAA

Target: CD276, Q5ZPR3
Sequence (Q5ZPR3 whole entry): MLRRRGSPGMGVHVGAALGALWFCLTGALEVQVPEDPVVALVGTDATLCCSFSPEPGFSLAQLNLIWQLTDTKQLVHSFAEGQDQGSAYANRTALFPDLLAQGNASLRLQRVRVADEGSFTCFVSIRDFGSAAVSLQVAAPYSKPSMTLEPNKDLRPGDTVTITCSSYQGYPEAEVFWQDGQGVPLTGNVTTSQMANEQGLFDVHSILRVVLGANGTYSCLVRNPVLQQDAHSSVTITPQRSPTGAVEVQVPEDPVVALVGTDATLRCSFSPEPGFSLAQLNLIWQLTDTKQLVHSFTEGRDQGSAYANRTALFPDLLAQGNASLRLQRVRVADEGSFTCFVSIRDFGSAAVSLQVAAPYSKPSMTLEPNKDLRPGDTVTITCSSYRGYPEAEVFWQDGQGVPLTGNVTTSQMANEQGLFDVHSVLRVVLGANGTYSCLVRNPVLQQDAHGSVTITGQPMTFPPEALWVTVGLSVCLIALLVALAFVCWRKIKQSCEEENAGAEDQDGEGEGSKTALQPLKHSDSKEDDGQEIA

Binding in a display sort, inactive:
B1 not found, B2 not found, B3 not found, B4 not found, B5 not found, B6 not found, B7 not found, B8 not found, B9 not found, B10 not found, B11 not found, B12 not found, B13 not found, B14 not found, B15 not found, B16 not found, B17 not found, B18 not found, B19 not found, B20 not found, B21 not found, B22 not found, B23 not found, B24 not found, B25 not found, B26 not found, B27 not found, B28 not found, B29 not found, B30 not found, B31 not found, B32 not found, B33 not found, B34 not found, B35 not found, B36 not found, B37 not found, B38 not found
